# According to PubChem BioAssay (NCI):
# The panel holds about 83,000 compounds, 20% with a hit somewhere; the sample as a whole holds those more often.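 Treatment: one concentration, 48 hours, 96-well format. Scoring: percent growth, with anything below 10 considered active.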 Values without a mark were called inactive. The source made the active and inactive calls.
# Columns and labels:
# Assay in all cases: NCI-60 one-dose screen, 48 h (100 = growth as untreated, 0 = no growth, -100 = all killed)
# Conditions in all cases: 10 µM unless noted
# NCI-H23 lung = system: NCI-H23 lung
# NCI-H226 lung = system: NCI-H226 lung
# NCI-H322M lung = system: NCI-H322M lung
# HOP-62 NSCLC = system: HOP-62 NSCLC
# NCI-H460 lung = system: NCI-H460 lung
# 786-0 renal = system: 786-0 renal
# MDA-MB-231 breast = system: MDA-MB-231 breast
# SF-268 CNS = system: SF-268 CNS
# M14 melanoma = system: M14 melanoma
# PC-3 prostate = system: PC-3 prostate
# UACC-62 melanoma = system: UACC-62 melanoma
# SN12C renal = system: SN12C renal
# UO-31 renal = system: UO-31 renal
# OVCAR-5 ovarian = system: OVCAR-5 ovarian
# NCI/ADR-RES ovarian = system: NCI/ADR-RES ovarian
# MDA-MB-435 melanoma = system: MDA-MB-435 melanoma
# SW-620 colon = system: SW-620 colon
# HCT-116 colon = system: HCT-116 colon
# KM12 colon = system: KM12 colon
# SK-MEL-28 melanoma = system: SK-MEL-28 melanoma
SMILES,growth (NCI-H23 lung),growth (NCI-H226 lung),growth (NCI-H322M lung),growth (HOP-62 NSCLC),growth (NCI-H460 lung),growth (786-0 renal),growth (MDA-MB-231 breast),growth (SF-268 CNS),growth (M14 melanoma),growth (PC-3 prostate),growth (UACC-62 melanoma),growth (SN12C renal),growth (UO-31 renal),growth (OVCAR-5 ovarian),growth (NCI/ADR-RES ovarian),growth (MDA-MB-435 melanoma),growth (SW-620 colon),growth (HCT-116 colon),growth (KM12 colon),growth (SK-MEL-28 melanoma) [%]
CO[C@@H]1[C@H](OC(=O)NC(=O)CCl)CC[C@]2(CO2)[C@H]1[C@@]1(C)O[C@@H]1CC=C(C)C,64.1%,72.7%,59.8%,64.4%,23.5%,70.4%,79.9%,71.5%,62%,20.2%,63.5%,72.3%,52.6%,72.3%,75.9%,62.6%,49.4%,43.8%,36.3%,–
CC(C)(O)/C=C/C(=O)[C@](C)(O)[C@H]1[C@H](O)C[C@@]2(C)[C@@H]3CC=C4[C@@H](C=C(O)C(=O)C4(C)C)[C@]3(C)C(=O)C[C@]12C,-40.1% (active),-33.9% (active),-20.1% (active),-64.2% (active),-20.8% (active),-96.2% (active),-25% (active),-27.5% (active),-75.3% (active),-58.8% (active),-29.9% (active),7% (active),-54.6% (active),-3.44% (active),12.2%,-52.1% (active),-20% (active),-53.5% (active),-60.9% (active),–
COc1ccc(/C=C\c2cc(OC)c(OC)c(OC)c2)cc1N/C=C\C(=O)c1c[nH]c2ccccc12,26.6%,-0.606% (active),40.6%,39.3%,6.44% (active),20.9%,18.4%,15.1%,11.3%,10.4%,31%,26.1%,26.4%,18.8%,0.644% (active),-7.95% (active),24.7%,2.62% (active),3.99% (active),33.8
CCC(C)/C=C(C)/C=C/C(=O)c1c(O)c(-c2ccc(O)cc2)c[nH]c1=O (stereo unspecified),64.6%,91.5%,59.3%,60.8%,31.6%,49.7%,70%,33.3%,79.1%,45%,48.8%,60.5%,35%,–,33.5%,24.2%,39.6%,39%,40.6%,91
C1CN1c1nc(N2CC2)nc(N2CC2)n1,15.8%,58.6%,78.1%,31.3%,16.5%,9.79% (active),87.8%,30.4%,25.1%,45.2%,41.1%,51.7%,1.86% (active),64.5%,36.8%,63.9%,51.8%,42.6%,61.8%,–
CN=C(NN)NN,102%,109%,114%,135%,111%,103%,120%,103%,105%,93.3%,116%,113%,90.8%,111%,–,99.8%,107%,109%,108%,118
CCCCNCCc1ccccn1,99.9%,110%,113%,107%,107%,97.6%,114%,107%,99.6%,96%,109%,112%,88.4%,101%,105%,109%,103%,102%,102%,104
CCC(CC)(c1ccccc1)C(OC(N)=O)c1ccccc1 (stereo unspecified),79.9%,81.8%,85%,84.7%,90.1%,82.9%,94.7%,93.9%,83.6%,72.3%,–,81.8%,71.4%,111%,79.9%,50.6%,81%,62.4%,83.8%,85.4
c1ccc2nc(OCCN3CC3)ccc2c1,74.2%,83.1%,94%,76.8%,72.3%,84.2%,75%,96.6%,86.5%,–,79.3%,79.9%,59.4%,86.2%,89.2%,83.3%,64.8%,25%,80.3%,111
CC(/C=N/N=C(N)N)=N/N=C(N)N,95.3%,97.4%,34.9%,81.1%,66.2%,70.4%,102%,72.9%,92.4%,108%,93.6%,94.9%,69.9%,84.4%,74.3%,100%,98.5%,83.9%,73.1%,96.4
S=P(NC1CCCCC1)(N1CC1)N1CC1,110%,113%,113%,101%,82.8%,101%,104%,98.6%,105%,–,91.4%,98.1%,94.1%,104%,111%,110%,96.5%,93.3%,110%,122
COC(C)(C)CCC[C@H](C)C/C=C/C(C)=C/C(=O)OC(C)C,78.7%,103%,108%,107%,109%,85.8%,102%,103%,100%,88.7%,96.6%,92.5%,84.9%,128%,91.7%,97.4%,105%,83.6%,107%,101
C[C@]12CCC(=O)CC1CC[C@@H]1C2CC[C@@]2(C)C1CC[C@@H]2OC(=O)CC[Se][Se]CCC(=O)O[C@H]1CCC2[C@@H]3CCC4CC(=O)CC[C@]4(C)C3CC[C@@]21C (stereo partly specified),102%,93%,84.1%,82.4%,95.9%,107%,94.3%,94.1%,78.7%,89.4%,88.5%,103%,90.5%,102%,92.9%,88.5%,122%,95.5%,103%,98.9
CC(C)C1c2ccc(O)cc2Oc2nc(N)c(C#N)c(N)c21 (stereo unspecified),105%,93.6%,93.8%,92.9%,107%,96.1%,89.9%,112%,129%,92.1%,–,103%,89.2%,104%,102%,103%,115%,103%,103%,117
O=S(=O)(Cl)c1ccccc1 (tested in a mixture with another compound),106%,97.3%,102%,92.9%,103%,102%,117%,104%,102%,103%,106%,102%,85%,93.7%,110%,115%,96.9%,99.4%,108%,103
O=C1NC(=O)C(Cc2ccccc2)(Cc2ccccc2)C(=O)N1,111%,105%,111%,95.8%,110%,98.6%,98.9%,109%,103%,105%,95.1%,104%,78.7%,110%,113%,113%,107%,107%,105%,97.9
